An excerpt weighted towards active compounds, which were near 19% of everything screened.
HT1080NT lethal – kills 2HG-producing HT-1080-NT fibrosarcoma cells; AID 686970; Potency, µM (top dose mostly 46.1 µM), actives largely listed as cytotoxic; HT-1080-NT fibrosarcoma viability, CellTiter-Glo ATP luminescence, 48 h; hit rate 1.6% among 360,000;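 further: NT is the 2HG producing partner of a matched IDH1 knockdown line; nearly all actives have a fitted effect of over 55% in size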
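Fibrosarcoma NT cells, 750 per well in 5% FBS RPMI, were exposed to compound for 48 hours. Viability: CellTiter-Glo luminescence.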
TDP1 cell noCPT – qHTS for Inhibitors of human tyrosyl-DNA phosphodiesterase 1 (TDP1): qHTS in cells in absence of CPT | hit rate 15% among 420,000 | DT40 Tdp1-/- hTDP1 cells, no CPT, ATP luminescence, 48 h | Potency, µM (series often up to 46.2 µM), usual class: inhibitors; further: nearly all actives have a fitted effect of over 55% in size
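Luminescent ATP content (CellTiter-Glo) served as the growth readout. Knockout chicken DT40 cells expressing human TDP1 were exposed to compounds without camptothecin for a minimum 48 hr at 37 °C.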
HT1080 IDH1KD tx – HT-1080 IDH1 knockdown cell toxicity (counter line) | hit rate 2% among 360,000 | HT-1080 IDH1 knockdown viability, ATP luminescence, 48 h | AID 686971 | Potency, µM (titrated, usually from 46.1 µM), hits mostly cytotoxic
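Knockdown cells (IDH1KD HT-1080) received compounds 2 h after plating at 750 cells/well and were kept 48 h at 37 °C in 5% FBS RPMI. A CellTiter-Glo luminescence read gave % activity for curve fitting.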
TDP1 cell CPT – DT40-hTDP1 cell growth loss with CPT; chicken DT40 Tdp1-/-;hTDP1 cells + 20 nM CPT, ATP luminescence, 48 h; Potency, µM (series often up to 46.2 µM), hits mostly inhibitors; hit rate 12% among 420,000; AID 686979; further: nearly all actives have a fitted effect of over 55% in size
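Chicken DT40 Tdp1-/- cells stably complemented with human TDP1 were seeded at 400 cells/well in medium containing 20 nM camptothecin, exposed to pin-transferred compounds, and grown at 37 °C for at least 48 hr. Viability was read as ATP luminescence.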
IL-1B inflam inh – blocks inflammasome-driven IL-1 beta release. THP-1 LPS/ATP IL-1B secretion, AlphaLISA, 16 h; stronger effect = lower value. activity change, % at 57.5 µM. hit rate 4.7% among 360,000; in the data active means activity change below about -50%; inconclusive means mostly about -30% to -49%
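THP-1 cells pretreated 1 hr with compounds (up to 57.5 uM final), then stimulated with LPS (250 ng/mL final) plus ATP (1.25 mM final); secreted IL-1B measured by AlphaLISA after 16 hr, decreased signal indicating inhibition.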
ELG1 repair inh – blocks ELG1-dependent DNA repair in HEK293T cells | HEK293T ELG1-luciferase reporter, luminescence, 16 h; DNA damage induced by 5-fluorouridine | Potency, µM (top dose mostly 46.1 µM), most hits filed as inhibitors | hit rate 2.3% among 330,000; further: nearly all actives have a fitted effect of over 55% in size
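Overnight (16 hr) co-exposure of 2,000 cells/well to 5-fluorouridine and compound at 37 °C preceded detection. Luciferase was quantified via ONE-Glo luminescence; loss of signal denotes inhibition.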
Of the large screens only hits and unclear results are named; the others gave an inactive call. Unless noted, the call rests on the fitted dose curve; in most records, active means well fitted curve in the direction sought with a large enough effect; inconclusive means small, poorly fitted or top-dose-only effect, or another doubt; inactive means no such curve, though single readings can be large; an effect the other way counts as inactive or inconclusive.

CCCCn1cc2c(c1-c1ccc(Cl)cc1)c(=O)n(C)c(=O)n2C	TDP1 cell noCPT 15µM, TDP1 cell CPT inconclusive (no result: HT1080NT lethal, HT1080 IDH1KD tx, IL-1B inflam inh, ELG1 repair inh)
COc1ccc(OC)c(-c2csc(N(CC3CCCO3)C(=O)C3CCCCC3)n2)c1 (configuration not stated)	TDP1 cell noCPT 18.4µM, TDP1 cell CPT 20.6µM, ELG1 repair inh inconclusive
COc1ccc(C(=O)CSC#N)cc1OC	HT1080NT lethal inconclusive, TDP1 cell noCPT 2.9µM, HT1080 IDH1KD tx 21µM, TDP1 cell CPT 3.3µM, IL-1B inflam inh inconclusive, ELG1 repair inh inconclusive
CCOc1c(Cl)cc(/C=C/C(=O)N(CC)CC(=O)NCc2cccs2)cc1OC	TDP1 cell noCPT inconclusive, TDP1 cell CPT inconclusive
Oc1ccc(C[C@H]2CNCCN2CC2CCCCC2)cc1	TDP1 cell noCPT 16µM, TDP1 cell CPT inconclusive
CCc1nc2c(OCc3ccc(C(=O)N(C)C)cc3)cccn2c1N(C)C(=O)c1ccc(C)cc1	none (no result: ELG1 repair inh)
Cc1cc(C)c2c(ccc3ccccc32)n1	none (no result: ELG1 repair inh)
O=[N+]([O-])c1c(NCCO)cc(N2CCN(Cc3ccc4c(c3)OCO4)CC2)c2nonc12	ELG1 repair inh 20.6µM
CC(C)OCCCNC(=O)c1cn(C)c2ccc(S(=O)(=O)N3CCCCCC3)cc2c1=O	none (no result: HT1080NT lethal, HT1080 IDH1KD tx, IL-1B inflam inh, ELG1 repair inh)
Cn1c2c(c(=O)n(C)c1=O)C1(C(=O)Nc3ccccc31)C(C#N)=C(N)O2 (configuration not stated)	TDP1 cell noCPT inconclusive, TDP1 cell CPT 14.6µM
O=C1/C(=C\c2cccs2)N=C(c2cccs2)N1Nc1ccccc1	IL-1B inflam inh -60.9, ELG1 repair inh inconclusive
Cc1cc(C)nc(Sc2nc(Nc3ccccc3)nc(Sc3nc(C)cc(C)n3)n2)n1	TDP1 cell noCPT 29µM, IL-1B inflam inh -54
COc1ccccc1CNC(=O)c1c(N)n(CCCN2CCOCC2)c2nc3ccccc3nc12	TDP1 cell noCPT inconclusive, TDP1 cell CPT inconclusive, IL-1B inflam inh inconclusive, ELG1 repair inh inconclusive
COC(=O)N/N=C/c1cn(CC(C)COc2ccccc2)c2ccccc12 (configuration not stated)	TDP1 cell noCPT 23µM, TDP1 cell CPT inconclusive, ELG1 repair inh inconclusive
Cc1cccc(-n2ncc3c2CCCC3NC(=O)CCCN2CCCCC2=O)c1C (configuration not stated)	ELG1 repair inh inconclusive
CC(C)Cc1cc(C(=O)Nc2ccc(Br)cc2)no1	ELG1 repair inh inconclusive
COc1cc(=O)n2c(c1C(=O)N(C)Cc1nonc1C)CCN(Cc1ccccc1Cl)CC2	none (no result: HT1080NT lethal, HT1080 IDH1KD tx, IL-1B inflam inh, ELG1 repair inh)
C1=Nc2c(NCc3ccccc3)ncnc2Oc2ccccc21	TDP1 cell noCPT 1µM, HT1080 IDH1KD tx inconclusive, TDP1 cell CPT 3.7µM
COc1cc(C(=O)Nc2cc3c(cc2N2CCCCC2)n(C)c(=O)n3C)cc(OC)c1OC	HT1080NT lethal inconclusive, TDP1 cell noCPT 14.6µM, TDP1 cell CPT 20.6µM, ELG1 repair inh inconclusive
CCCCN(C)C(=O)c1nc2ccccn2c1CN1CCN(c2ncccn2)CC1	none
Cc1ccc(N2C(=O)CS/C2=N\C(=S)Nc2ccccc2)cc1	TDP1 cell noCPT 5.8µM, TDP1 cell CPT inconclusive
CN(C)S(=O)(=O)c1ccc(NC(=O)c2ccc([N+](=O)[O-])cc2)cc1	TDP1 cell noCPT inconclusive
CN(C)C(=O)C1Cc2ccccc2CN1S(=O)(=O)c1ccc(F)cc1 (configuration not stated)	none
CN1CCN(NC(=O)CN2C(=O)S/C(=C\c3c(Cl)cccc3Cl)C2=O)CC1	none
CCCOc1ccc(C(=O)NC(=S)N2CCN(c3cc4c(cc3F)c(=O)c(C(=O)O)cn4CC)CC2)cc1	TDP1 cell noCPT 15µM, TDP1 cell CPT 16µM
CCCCCCCCC#CCC#CCC#CCCCC(=O)O	none (no result: HT1080NT lethal, HT1080 IDH1KD tx, IL-1B inflam inh, ELG1 repair inh)
COCCNC(=O)C1(C)CCN(C(=O)Cc2ccc(OC)c(OC)c2)C1 (configuration not stated)	none (no result: ELG1 repair inh)
COc1cccc(/C=C/C(=O)OCC(=O)c2c[nH]c3ccccc23)c1OC	TDP1 cell noCPT inconclusive, TDP1 cell CPT inconclusive, ELG1 repair inh 16µM
COc1ccccc1NC(=O)c1cc(S(=O)(=O)NC2CCCC2)ccc1F	TDP1 cell CPT inconclusive, IL-1B inflam inh inconclusive, ELG1 repair inh inconclusive
O=C1CCCc2cc3c(cc21)CC1(C3)Cc2cc3c(cc2C1)C(=O)CCC3	HT1080NT lethal inconclusive, TDP1 cell noCPT 4.61µM, HT1080 IDH1KD tx inconclusive, TDP1 cell CPT 3.66µM, ELG1 repair inh 13µM
CCCNC(=O)N[C@H]1C=C[C@H](CC(=O)OC)O[C@@H]1CO	none (no result: ELG1 repair inh)
O=c1ccn([C@@H]2O[C@H](CNCc3ccc(-n4cccn4)cc3)[C@@H](O)[C@H]2O)c(=O)[nH]1	none (no result: ELG1 repair inh)
Oc1cccc2ccc(/C=C/c3ccccc3Br)nc12	HT1080NT lethal inconclusive, TDP1 cell noCPT 5.8µM, HT1080 IDH1KD tx inconclusive, TDP1 cell CPT 6.51µM, ELG1 repair inh inconclusive
c1csc(-c2nc3ccccn3c2NC2CCCCC2)c1	TDP1 cell noCPT inconclusive, HT1080 IDH1KD tx inconclusive, TDP1 cell CPT inconclusive, IL-1B inflam inh -85.8
CC(C)C1C(C#N)=C(N)Oc2n[nH]c(-c3ccccc3)c21 (configuration not stated)	TDP1 cell noCPT inconclusive
Fc1cccc(CCN2CCNC[C@@H]2Cc2ccccc2)c1	TDP1 cell noCPT inconclusive, TDP1 cell CPT inconclusive (no result: ELG1 repair inh)
